“And” between values parts separate entries of the source, which are not always exact repeats. Equal entries are not always repeated. About 11,000 (3.5%) of roughly 310,000 compounds were called active. Another 4% or so got no clear call; they are omitted. For the sample, actives were picked, then their nearest neighbours and some compounds at random. Values without a mark were called inactive. Calls follow the shape of the dose curve; as a rule, active = well fitted inhibition curve with a large enough effect; inconclusive = small, poorly fitted or top-dose-only effect, or another doubt; inactive = no such curve, though single readings can be large or run the other way.
What follows are molecules tested against 4'-phosphopantetheinyl transferase ffp (Bacillus subtilis) (UniProt Q9F4F7) (assay: qHTS Assay for Inhibitors of Bacillus subtilis Sfp phosphopantetheinyl transferase (PPTase)). Settings: Biochemical Sfp PPTase activity.
Summary of the method: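 Fluorescence-quenching assay with 15 nM Sfp, 5 uM rhodamine-CoA and 12.5 uM BHQ-2-labelled ybbR peptide in pH 7.6 Hepes/MgCl2 buffer. Enzyme was pre-incubated with compound for 15 min at room temperature. Rate was taken from the 30-min fluorescence change (525/598 nm).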
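Also: the enzyme is Sfp with the accession as filed and its product quenches rhodamine fluorescence.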
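For largest response in the series, negative = inhibition in this document: 0% = enzyme reaction without inhibitor and -100% = no enzyme wells.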
Potency is read from the fitted curve at half-maximal effect.

Row | SMILES | largest response in the series, negative = inhibition [%] | Potency
1 | CCOC(=O)c1c(NC(=S)Nc2ccccc2C)sc2c1CCC2 | -14.6 | 
2 | CCSc1nc2sc3c(c2c(=O)[nH]1)CC(C)(C)OC3 | 1.72 | 
3 | CCOC(=O)c1csc(CCNC(=O)c2oc3c(Cl)cc(C)cc3c2C)n1 | -19.2 | 
4 | CC(C)(C)C1C/C(=C/c2ccco2)C(=O)/C(=C/c2ccco2)C1 (configuration not stated) |  | 20 µM (active)
5 | CCOC(=O)c1ccc(NC(=O)c2cccnc2)cc1 | 10.5 | 
6 | CC(=O)OC(COc1ccc(F)cc1)Cn1cnc2ccccc21 (configuration not stated) | -2.66 | 
7 | Cc1cccc(N2C(=O)c3ccc(C(=O)Nc4cccc(C(=O)O)c4)cc3C2=O)c1 | 8.86 | 
8 | Cc1ccc(C)c(S(=O)(=O)Nc2cc(C)on2)c1 | 10.8 | 
9 | CN(CCc1ccccn1)C1CCCN(S(=O)(=O)c2ccccc2Cl)C1 (configuration not stated) | 8.81 | 
10 | Cc1cc(C)c(OCC(=O)N/N=C/c2ccco2)c(C)c1 | 2.54 | 
11 | CCC(c1nnnn1Cc1ccco1)N(CCc1ccccc1)Cc1cc2cccc(C)c2[nH]c1=O (configuration not stated) |  | 25.1 µM (active)
12 | COC(=O)c1cccc(N2C(=O)C3C4C=CC(CC4)C3C2=O)c1 (configuration not stated) | 11.5 | 
13 | COc1ccccc1N1CCN(S(=O)(=O)c2ccc3c(c2)NC(=O)CS3)CC1 | 7.23 | 
14 | O=C(Nc1ccc2nccnc2c1)c1ccco1 | 15.4 | 
15 | CCC(C)Sc1nc2c(cnn2-c2ccc(F)cc2)c(=O)[nH]1 (configuration not stated) | -3.22 | 
16 | CCc1ccc(NC(=O)CS(=O)CC(=O)N2CCN(c3ccccc3F)CC2)cc1 (configuration not stated) | 2.49 | 
17 | O=C(CSCC(=O)Nc1cccc([N+](=O)[O-])c1)Nc1ccccc1 | 7.95 | 
18 | COc1cccc(-c2noc(C3CCCN(C(=O)c4ccc(F)cc4)C3)n2)c1 (configuration not stated) | 12.5 | 
19 | COc1ccc(C)cc1N(CC(=O)NC(C)c1ccccc1)S(C)(=O)=O (configuration not stated) | 4.53 | 
20 | COc1cccc(CNC(=O)CN(C)S(=O)(=O)c2ccc3c(c2)c(=O)n(C)c(=O)n3C)c1 | -4.3 | 
21 | O=C(CCCN1C(=O)/C(=C/c2cccs2)SC1=S)Nc1ccc(O)cc1 | -1.57 | 
22 | O=c1oc2ccccc2c(CNc2ccccc2)c1[N+](=O)[O-] | 5.08 | 
23 | O=C(Oc1ccc(Br)cc1C(=S)N1CCOCC1)c1cccc([N+](=O)[O-])c1 |  | 50.1 µM (active)
24 | COc1ccc(C(=O)CC(=O)C(=O)Nc2cc([N+](=O)[O-])ccc2OC)cc1 | 1.31 | 

Row | SMILES | largest response in the series, negative = inhibition [%] | Potency
25 | N=C(N)SCc1cccc2ccccc12 | -0.359 | 
26 | COc1ccccc1Oc1nc(-c2cccnc2)nc2ccccc12 | -13.5 | 
27 | COc1ccc(-c2oc3ncn(Cc4ccco4)c(=N)c3c2-c2ccc(OC)cc2)cc1 |  | 39.8 µM (active)
28 | C=CS(=O)c1sc(Cl)c(N2CCOCC2)c1[N+](=O)[O-] (configuration not stated) |  | 10 µM (active)
29 | O=C(Cn1c[n+](CC(=O)c2ccc([N+](=O)[O-])cc2)cn1)c1ccc([N+](=O)[O-])cc1 |  | 56.2 µM (active) and 44.7 µM (active)
30 | Cn1nnc(NC(=S)NC(=O)c2ccccc2)n1 |  | 35.5 µM (active)
31 | Cc1cccc(-n2c(N)c(C(=O)N3CCN(C)CC3)sc2=S)c1 |  | 3.55 µM (active)
32 | CCOC(=O)c1c(-c2ccccc2)csc1NC(=S)NC(=O)c1ccccc1 | -3.92 | 
33 | COc1cccc(OC)c1C(=O)NC(=S)NCc1ccco1 | -3.61 | 
34 | CCOC(=O)c1ccccc1N1C(=O)C2Sc3[nH]c(=O)sc3C(/C=C/c3ccccc3)C2C1=O (configuration not stated) |  | 12.6 µM (active)
35 | COc1ccc(/C=C2\SC(=S)N(CCC(=O)Nc3cccc(C(=O)O)c3)C2=O)cc1OC | -8.44 | 
36 | C=CC1=C2C=C(C3CC3)N(CC(C)C)C=C2C(=O)C(C)(OC(=O)c2ccco2)C1=O (configuration not stated) | 5.15 | 
37 | O=C(Nc1ccc(-n2cccn2)cc1)C1CCN(Cc2ccsc2)CC1 | -0.783 | 
38 | Nc1scc[n+]1Cc1cccc2cccnc12 | 17.3 | 
39 | CCCCCn1c(SCCC(C)C)nc2c1c(=O)[nH]c(=O)n2C |  | 28.2 µM (active)
40 | O=C(CSc1ncccn1)NCCc1ccccc1 | 18.5 | 
41 | CC(=O)N1CCN(CC(=O)Nc2ccc(C)c(F)c2)CC1 | -24.9 | 
42 | Cc1ccc(C(=O)NC(=S)NCCN2CCOCC2)cc1 | 0.183 | 
43 | COc1cc(/C=C2\SC(=O)NC2=O)ccc1OCc1ccc(Cl)nc1 | -9.24 | 
44 | CSC(=S)N/N=C/c1c[nH]c2ccccc12 | 7.95 | 
45 | Nc1c(Cl)cc(-c2csc(N3CCCC3c3nc4cc(Cl)c(Cl)cc4n3CCOCCO)n2)cc1Cl (configuration not stated) | -23.5 | 
46 | CCOC(=O)C(Sc1ncc(C#N)c(N)n1)C(C)C (configuration not stated) |  | 56.2 µM (active)
47 | COC(=O)c1c(NC(=O)COc2ccc(Cl)cc2Cl)sc2c1CC(C)(C)NC2(C)C | -6.17 | 
